The values below come from PubChem BioAssay AID818 (SRMLSC, 2007).

SMILES strings stand for the structures. About 2,100 (1.5%) of roughly 140,000 compounds were called active.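 The calls were made as follows: active = viability at or under a set limit, the compound median less 4 SD (cut at about 6% in these data); inactive = the rest.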 This excerpt belongs to a sample that is enriched for actives.

The assay in a line: primary screen for growth suppressors in beta-catenin knockout HCT116 cells (colon tumor, human) (AID 818).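 Also: 0% = Hyamine 1622 control at 20 µM and 100% = untreated cell control.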 Particulars: CellTiter-Glo, 60 h, at 10 µM, hits give low values. For orientation: In ATP-based viability assays light output follows the ATP content of the culture.
The viability is a read-out of living cells in per cent, often relative to untreated cells. In the case of `COc1ccc(O[C@H]2C=C[C@@H](c3ccccc3)O[C@@H]2CO/N=C/C[C@@H]2C=C[C@H](OC(C)=O)[C@@H](COC(C)=O)O2)cc1`, the viability was 88.8% (inactive).
With `c1ccc2[nH]c(NCCN3CCOCC3)nc2c1` the figure was 92% (inactive); with `c1ccc2c(c1)CSc1sccc1C2=C1CCNCC1`, 3.31% (active).
Consider `CN(c1ccccc1)S(=O)(=O)c1ccc(Cl)c(C(=O)NCCc2c[nH]c3ccccc23)c1`, for which the viability is 78.7% (inactive).
With `O=C(/C=C/c1cccs1)NCc1cccnc1` the figure was 91.2% (inactive); with `CCCCOc1ccc(C(=O)NCc2ccncc2)cc1`, 70.7% (inactive).
The same measure for `Cc1nc(NCCN)c(C#N)c2c1COC(C)(C)C2`: 94.1% (inactive); for `CCOc1ccc2nc(Cl)c(C3CC(c4ccccc4)=NN3C(=O)c3cccs3)cc2c1` (stereo unspecified): 1.68% (active); for `CCOc1ccc(C(=O)Nc2cccc(SC)c2)cc1`: 86.8% (inactive).
Turning to `Cc1cccc(N2CCN(C(=O)c3cnn4c(C(F)F)cc(-c5ccccc5)nc34)CC2)c1C`, the viability is 2.3% (active).
On to `CCC(C)(C(=O)Nc1ccccc1C)N(C(=O)CNC(C)=O)c1ccc(C)cc1` (stereo unspecified), for which the viability was 92.2% (inactive).
For the compound `CCC1C(=O)c2ccccc2N(C)C1=O` (stereo unspecified), the viability is 88.1% (inactive).
For `COC(=O)[C@@H]1CC[C@H](C)[C@@H](c2ccc(C)cc2)N1C(=O)c1ccc(/C=N/O[C@H](C)c2cn([C@@H]3COC[C@H]3O)nn2)cc1`, the viability is 86.4% (inactive).
With `CC(=O)CCC(=O)c1ccc2ccccc2c1` the figure was 99.5% (inactive); with `Cc1c(Cl)cccc1NC(=O)Nc1ccc(C(=O)N2CCCC2)cc1`, 70.1% (inactive); with `CCN(CC)c1ccc(/C=N/Nc2nc(C)cc(=O)[nH]2)cc1`, 76.5% (inactive).
As to `Cc1ccc(C(CC(=O)O)Nc2nc(N3CCCCC3)nc(N3CCCCC3)n2)cc1` (stereo unspecified), the viability is 97.6% (inactive).
For `Cc1[nH]n(-c2ccc(Cl)cc2)c(=O)c1/C=N/n1c(C)nc2ccccc2c1=O`, the viability was 22.4% (inactive).
Take `CC1=CC(C)(C)Nc2ccc(OC(=O)CN3C(=O)C4CCCCC4C3=O)cc21` (stereo unspecified): the viability was 0.52% (active).
Take `O=C1CCCCC(=O)c2ccccc2N1`: the viability is 101% (inactive).
As for `CCN(CC)c1ccc(/C=N/Nc2nc(C)cc(C)n2)c(O)c1`, the viability is 5.53% (active).
Consider `CCCCC(C(=O)OCC(=O)c1ccc(OC)cc1)N1C(=O)c2ccccc2C1=O` (stereo unspecified), for which the viability was 103% (inactive).
Take `CCOc1ccccc1C1CC(c2cccc(NS(C)(=O)=O)c2)=NN1C(=O)c1ccccc1` (stereo unspecified): the viability was 79.6% (inactive).
As to `CCCCOc1ccc(C(=O)NN2CCN(C)CC2)cc1`, the viability was 87.1% (inactive).
Turning to `CCCCc1nc(NCc2ccccc2)c(C#N)c2c1CCCC2`, the viability was 81% (inactive).
The same measure for `CC1Cc2ccccc2N1C(=O)CSc1nnc(-c2ccc(S(=O)(=O)N3CCCC3)cc2)n1C` (stereo unspecified): 81% (inactive).
